Each structure is given as a SMILES string. Records with an inconclusive call do not appear. Entries that show only a call come without a potency. The source made the active and inactive calls. Unless noted, calls come from the whole dose curve.

Estrogen receptor beta (Homo sapiens), sequence (Q92731 whole entry, looked up): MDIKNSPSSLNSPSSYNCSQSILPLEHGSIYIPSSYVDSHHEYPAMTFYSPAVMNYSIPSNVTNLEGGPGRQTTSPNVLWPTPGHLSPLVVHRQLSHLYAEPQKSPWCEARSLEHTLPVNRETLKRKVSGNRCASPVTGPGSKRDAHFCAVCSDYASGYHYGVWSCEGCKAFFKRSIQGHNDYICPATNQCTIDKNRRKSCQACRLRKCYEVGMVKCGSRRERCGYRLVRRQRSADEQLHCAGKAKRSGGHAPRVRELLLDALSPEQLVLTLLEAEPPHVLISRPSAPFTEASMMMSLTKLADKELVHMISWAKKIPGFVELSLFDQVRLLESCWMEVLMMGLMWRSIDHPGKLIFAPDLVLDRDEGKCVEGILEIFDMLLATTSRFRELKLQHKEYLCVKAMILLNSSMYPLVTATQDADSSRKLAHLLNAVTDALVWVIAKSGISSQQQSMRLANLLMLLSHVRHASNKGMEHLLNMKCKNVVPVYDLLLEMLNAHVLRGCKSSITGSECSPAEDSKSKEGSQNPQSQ

Tested on in the first test: not listed separately
Description: qHTS assay to identify small molecule agonists of the sonic hedgehog signaling (Shh) pathway (AID 1259368). Note: nearly all actives have a fitted effect of over 15% in size. The note with it: NIH/3T3 Gli1-Luc reporter, luciferase, 24 h; series mostly up to 92.4 µM. Summed up:
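NIH/3T3-derived 3T3Gli1-Luc cells carrying a stably integrated Gli1 response element–firefly luciferase reporter were plated, left 4 hr at 37 C, then given compounds in DMSO for 24 hr. Luminescence was read 30 min after adding luciferase reagent.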
For orientation: qHTS replaces the single test concentration by a dilution series.
For the compound `COC(=O)CC(C(C)=O)C(=O)OC` (stereo not given), the Potency entry was “inactive”.
The same measure, in the same setting: the value for `CC(C)(O)CCc1ccccc1` was “inactive”; that for `C=C(C)c1ccccc1` was “inactive”.
The same measure, in the same setting: the value for `Cc1cccc2sc(N)nc12` was “inactive”.
As for `Nc1cccc2c(N)cccc12`, the Potency entry is “inactive”.
`CC(=O)Oc1cccc(O)c1`: the Potency entry was “inactive”.
Regarding `CCCOC(=O)c1c(Cl)c(Cl)c(Cl)c(Cl)c1C(=O)OCCC`, the Potency result is “inactive”.
With `CCc1ccc(C)cc1`, the Potency result was “inactive”.
In the case of `COC(OC)OC`, the Potency entry was “inactive”.
Regarding `CCCCCCCCCCCCCOS(=O)(=O)O`, the Potency result is “inactive”.
On the same count and under the same terms, the value for `Nc1ccc(F)cc1` was “inactive”; that for `CCCCCCCCCCCCCCCCCC(=O)OCC(CC)CCCC` (stereo not given) was “inactive”.
For the compound `CC(=O)OCCC(C)CC(C)(C)C` (stereo not given), the Potency result is “inactive”.
For the compound `CCCCCc1ccco1`, the Potency result is “inactive”.
On the same count and under the same terms, the value for `CC(C)(O)c1coc(S(=O)(=O)NC(=O)Nc2c3c(cc4c2CCC4)CCC3)c1` was “inactive”; that for `Cc1ccc(N(CC2=NCCN2)c2cccc(O)c2)cc1` was “inactive”.
As to `CC(=O)C(C)=O`, the Potency entry was “inactive”.
As for `CC(C)N(C)C`, the Potency entry was “inactive”.
On the same count and under the same terms, the value for `CCC(=O)OCc1ccc(OC)cc1` was “inactive”; that for `C[C@@H]1[C@H](O)[C@@H](C)/C=C/C=C\C=C\C=C\C=C\C=C\C=C\[C@H](O[C@@H]2O[C@H](C)[C@@H](O)[C@H](N)[C@@H]2O)C[C@@H]2O[C@](O)(C[C@@H](O)C[C@@H](O)[C@H](O)CC[C@@H](O)C[C@@H](O)CC(=O)O[C@H]1C)C[C@H](O)[C@H]2C(=O)O` (stereo in doubt) was “inactive”.
For the compound `O=C(NC(Cc1cc(=O)[nH]c2ccccc12)C(=O)O)c1ccc(Cl)cc1` (stereo not given), the Potency entry is “inactive”.
The same measure, in the same setting: the value for `O=C(O)c1ccc(O)cc1O` was “inactive”.
`CN1C(CSCC(F)(F)F)Nc2cc(Cl)c(S(N)(=O)=O)cc2S1(=O)=O` (stereo not given): the Potency result is “inactive”.
`CCCCOC(=O)CCCCC(=O)OCCCC`: the Potency entry is “inactive”.
Still for that read-out and setting: the value for `O=C(Nc1ccc(C(=O)O)c(O)c1)c1ccccc1` was “inactive”; that for `Cc1ccc(N(CCO)CCO)cc1` was “inactive”; that for `CC(=O)NCCO` was “inactive”.
Still for that read-out and setting: the value for `Cc1c(C2(c3cc(Br)c(O)c(Br)c3C)OS(=O)(=O)c3ccccc32)cc(Br)c(O)c1Br` was “inactive”; that for `C=Cc1ccc(OC(C)=O)cc1` was “inactive”; that for `Cc1ccc2c(c1)CCCN2` was “inactive”.
Still for that read-out and setting: the value for `CNCc1ccc(NC(=O)c2c[nH]c3c2C(=O)CCC3)cc1` was “inactive”; that for `CC(C)COC(=O)c1ccc(O)cc1` was “inactive”; that for `CSSc1ccoc1C` was “inactive”.
For `Cc1ccc(Cl)cc1N`, the Potency entry is “inactive”.
On the same count and under the same terms, the value for `C[C@@H]1C[C@H]2[C@@H]3CCC4=CC(=O)C=C[C@]4(C)[C@@]3(F)[C@@H](O)C[C@]2(C)[C@@]1(O)C(=O)COP(=O)(O)O` was “inactive”.
Same read-out and setting: the value for `Cc1ccc2c(c1[N+](=O)[O-])C(=O)c1ccccc1C2=O` was “inactive”; that for `CC(C)(C(=O)c1cccnc1)c1cccnc1` was “inactive”; that for `CCN(Cc1cccc(S(=O)(=O)O)c1)c1ccc(C(=C2C=CC(=[N+](CC)Cc3cccc(S(=O)(=O)O)c3)C=C2)c2ccc(O)cc2S(=O)(=O)[O-])cc1` was “inactive”.

Tested on in a further test: not listed separately
Description: qHTS assay to identify small molecule antagonists of the sonic hedgehog signaling (Shh) pathway (AID 1259369). Note: nearly all actives have a fitted effect of over 45% in size. Note: potency is the fitted concentration of half-maximal effect. Conditions: NIH/3T3 Gli1-Luc reporter, Shh antagonist, luminescence 24 h; series mostly up to 92.4 µM. In outline: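 NIH/3T3-derived 3T3Gli1-Luc cells with stably integrated Gli1-Luc reporter were preincubated 4hr at 37 C, then given compounds in DMSO plus Shh conditioned medium and incubated 24hr. Firefly luciferase luminescence read after 30min reagent at room temperature.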
With `COC(=O)CC(C(C)=O)C(=O)OC` (stereo not given), the Potency result is “inactive”.
For the compound `CC(C)(O)CCc1ccccc1`, the Potency result was “inactive”.
As for `C=C(C)c1ccccc1`, the Potency result was “inactive”.
Turning to `Cc1cccc2sc(N)nc12`, the Potency result was “inactive”.
Still for that read-out and setting: the value for `Nc1cccc2c(N)cccc12` was 5.45 µM (active); that for `CC(=O)Oc1cccc(O)c1` was “inactive”; that for `CCCOC(=O)c1c(Cl)c(Cl)c(Cl)c(Cl)c1C(=O)OCCC` was “inactive”.
As to `CCc1ccc(C)cc1`, the Potency result is “inactive”.
In the case of `COC(OC)OC`, the Potency entry was “inactive”.
Turning to `CCCCCCCCCCCCCOS(=O)(=O)O`, the Potency entry is “inactive”.
Same read-out and setting: the value for `Nc1ccc(F)cc1` was “inactive”; that for `CCCCCCCCCCCCCCCCCC(=O)OCC(CC)CCCC` (stereo not given) was “inactive”; that for `CC(=O)OCCC(C)CC(C)(C)C` (stereo not given) was “inactive”.
For `CC(C)(O)c1coc(S(=O)(=O)NC(=O)Nc2c3c(cc4c2CCC4)CCC3)c1`, the Potency is 54.5 µM (active).
On the same count and under the same terms, the value for `CC(=O)C(C)=O` was “inactive”; that for `CC(C)N(C)C` was “inactive”; that for `O=C(NC(Cc1cc(=O)[nH]c2ccccc12)C(=O)O)c1ccc(Cl)cc1` (stereo not given) was “inactive”.
Take `O=C(O)c1ccc(O)cc1O`: the Potency entry is “inactive”.
Take `CCCCOC(=O)CCCCC(=O)OCCCC`: the Potency result is “inactive”.
The same measure, in the same setting: the value for `O=C(Nc1ccc(C(=O)O)c(O)c1)c1ccccc1` was “inactive”; that for `Cc1ccc(N(CCO)CCO)cc1` was “inactive”.
For the compound `CC(=O)NCCO`, the Potency entry was “inactive”.
With `C=Cc1ccc(OC(C)=O)cc1`, the Potency entry is “inactive”.
With `Cc1ccc2c(c1)CCCN2`, the Potency entry is “inactive”.
Same read-out and setting: the value for `CC(C)COC(=O)c1ccc(O)cc1` was “inactive”.
In the case of `CSSc1ccoc1C`, the Potency entry was “inactive”.
Regarding `Cc1ccc(Cl)cc1N`, the Potency entry was “inactive”.
The same measure, in the same setting: the value for `Cc1ccc2c(c1[N+](=O)[O-])C(=O)c1ccccc1C2=O` was “inactive”; that for `CCN(Cc1cccc(S(=O)(=O)O)c1)c1ccc(C(=C2C=CC(=[N+](CC)Cc3cccc(S(=O)(=O)O)c3)C=C2)c2ccc(O)cc2S(=O)(=O)[O-])cc1` was 4.67 µM (active).

Another test concerns the target Estrogen receptor beta (Homo sapiens) (UniProt Q92731). Description: qHTS assay to identify small molecule agonists of the estrogen receptor beta (ER-beta) signaling pathway (AID 1259377; active = well fitted activation curve with a large enough effect in the signal ratio in the repeat runs, not every such curve was filed as active; the % refers to the signal ratio). Conditions: ER-beta-UAS-bla HEK293T, beta-lactamase FRET ratio, 16 h; series mostly up to 92.4 µM. In outline:
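HEK293T ER-beta-UAS-bla; 2% charcoal-stripped FBS; cells pre-incubated 6 hr, compound 16 hr, 37C/5% CO2; LiveBLAzer B/G FRET substrate 2 h RT; fluorescence intensity read.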
Take `COC(=O)CC(C(C)=O)C(=O)OC` (stereo not given): the Potency result is “inactive”.
On the same count and under the same terms, the value for `CCCOC(=O)c1c(Cl)c(Cl)c(Cl)c(Cl)c1C(=O)OCCC` was “inactive”.
Consider `CCc1ccc(C)cc1`, for which the Potency entry was “inactive”.
On the same count and under the same terms, the value for `COC(OC)OC` was “inactive”; that for `CCCCCCCCCCCCCCCCCC(=O)OCC(CC)CCCC` (stereo not given) was “inactive”.
`CC(C)(O)c1coc(S(=O)(=O)NC(=O)Nc2c3c(cc4c2CCC4)CCC3)c1`: the Potency result is “inactive”.
On the same count and under the same terms, the value for `Cc1ccc(N(CC2=NCCN2)c2cccc(O)c2)cc1` was “inactive”; that for `CCCCOC(=O)CCCCC(=O)OCCCC` was “inactive”.
As for `O=C(Nc1ccc(C(=O)O)c(O)c1)c1ccccc1`, the Potency result is “inactive”.
For the compound `CC(=O)NCCO`, the Potency result is “inactive”.
On to `CNCc1ccc(NC(=O)c2c[nH]c3c2C(=O)CCC3)cc1`, for which the Potency entry was “inactive”.
Same read-out and setting: the value for `CSSc1ccoc1C` was “inactive”; that for `Cc1ccc(Cl)cc1N` was “inactive”.
